# Measurements as given in PubChem BioAssay AID651813 (National Center for Advancing Translational Sciences (NCATS), 2012).
# In all, about 2,100 compounds went through this assay and about 1,100 (52%) were called active. Roughly 27% stayed inconclusive and do not appear here. The set was probably picked from earlier hits. This is one part of the list. Unmarked numbers belong to inactive results. Calls follow the shape of the dose curve; as a rule, active = well fitted inhibition curve with a large enough effect; inconclusive = small, poorly fitted or top-dose-only effect; inactive = no such curve, though single readings can be large or run the other way.
# Molecular target: DNA dC->dU-editing enzyme APOBEC-3G (Homo sapiens) (UniProt Q9HC16)
# Test: qHTS for inhibitors of Vif-A3G interactions: Cherry picks counterscreen;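 also: hits raise yellow fluorescence by blocking Vif-driven A3G-eYFP degradation; nearly all actives have a fitted effect of over 70% in size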;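 as to max response: max response given as percent of control signal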
# Settings: HeLa A3G-eYFP + Vif (tagged APOBEC3G with the HIV-1 protein that degrades it), eYFP fluorescence, 24 h
# Summary of the method: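 Readout is eYFP fluorescence (488 nm excitation, 500-530 nm emission) measured on Acumen Explorer after 24 h compound exposure, several concentrations, at 37 deg C. Cells: HeLa stably co-expressing Vif and C-terminally eYFP-tagged A3G; MG132 positive control.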
# Potency is read from the fitted curve at half-maximal effect.
# DNA dC->dU-editing enzyme APOBEC-3G (Homo sapiens), sequence (Q9HC16 whole entry, looked up): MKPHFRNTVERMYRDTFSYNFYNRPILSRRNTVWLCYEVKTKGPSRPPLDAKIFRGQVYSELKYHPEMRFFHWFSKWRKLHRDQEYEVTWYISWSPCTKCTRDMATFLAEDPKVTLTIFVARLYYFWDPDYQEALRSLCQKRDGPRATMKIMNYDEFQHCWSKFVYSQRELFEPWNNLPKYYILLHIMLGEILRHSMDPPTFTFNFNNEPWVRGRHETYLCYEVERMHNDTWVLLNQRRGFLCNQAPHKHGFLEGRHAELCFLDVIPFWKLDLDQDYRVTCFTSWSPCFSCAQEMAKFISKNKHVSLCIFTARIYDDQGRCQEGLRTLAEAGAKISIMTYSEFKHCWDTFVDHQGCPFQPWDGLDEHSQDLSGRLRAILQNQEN
Structure (SMILES),Potency,max response [%]
CCc1ccc2nc(N(CCCN(C)C)C(=O)c3ccc(S(=O)(=O)N(C)C4CCCCC4)cc3)sc2c1,–,5.65
COc1ccc(/C=N/NC(=O)c2cc(OC)c(OC)c(OC)c2)cc1CN1CCc2cc(OC)c(OC)cc2C1C (stereo unspecified),12.5 µM (active),–
Cc1cccc(NC(=O)/C=C/c2ccc([N+](=O)[O-])s2)c1,14.6 µM (active),–
O=c1c2cc3ccccc3n2cnn1Cc1ccccc1F,12.5 µM (active),–
Cc1ccc(NC(=O)C2CCN(S(=O)(=O)c3ccc(Cl)c(C(F)(F)F)c3)CC2)nc1,–,8.66
C=CCN1C(=O)c2ccc(C(=O)N(CC(C)C)c3c(N)n(CCCC)c(=O)[nH]c3=O)cc2C1=O,–,1.27
Cc1cccn2c(=O)c3cc(C#N)c(=NC(=O)c4cccs4)n(CCCOC(C)C)c3nc12,–,-8.85
Cc1sc(-c2cc3c([nH]c2=O)CC(c2ccccc2)CC3=O)nc1-c1ccc(Cl)cc1 (stereo unspecified),1.3 µM (active),–
CS(=O)(=O)N1N=C(c2ccccc2)CC1c1ccc2c(c1)OCO2 (stereo unspecified),12.5 µM (active),–
NC(=O)c1ccccc1NC(=S)NC(=O)CCc1ccccc1,5.59 µM (active),–
C/C(=N\NC(N)=S)C12CC3CC(CC(C3)C1)C2,–,27.9
CC(=O)n1cc(/C=N/NC(=O)c2sc(C)nc2C)c2ccccc21,17.7 µM (active),–
CCn1ncc(/C=N\NC(=O)c2csc3ccccc23)c1C,5.59 µM (active),–
CCOC(=O)c1sc2cc([N+](=O)[O-])cc(SCC(C)C)c2c1N,2.31 µM (active),–
COc1cc(S(=O)(=O)Nc2ccccc2N2CCCCC2)ccc1NC(C)=O,2.23 µM (active),–
Cc1nc(C)c(C(=O)OCC(=O)Nc2ccccc2SCC#N)s1,15.8 µM (active),–
CCOC(=O)Cc1csc(NC(=O)c2sc3nc4c(C)cc(C)cc4cc3c2N)n1,20.6 µM (active),–
COc1ccc(-c2cnc3c(NC=O)cc(-c4ccccc4)cn23)cc1OC,3.14 µM (active),–
CC(C)COc1ccc(C(=O)N/C(=C/c2cccc([N+](=O)[O-])c2)C(=O)O)cc1,–,13.2
CC[N+](C)(C)c1ccc(/C=C/c2ccncc2)cc1,16.4 µM (active),–
Cc1cnc(NC(=O)CC(C)c2ccccc2)s1 (stereo unspecified),5.59 µM (active),–
Cc1cc(C(=O)N/N=C/c2ccc3c(c2)OCO3)c2ccccc2n1,7.9 µM (active),–

Structure (SMILES),Potency,max response [%]
N#C/C(N=Nc1ccccc1O)=N\Nc1ccccc1O,16.4 µM (active),–
COc1ccc(NC(=O)/C(C#N)=C\C=C\c2ccco2)cc1,14 µM (active),–
O=C(COC(=O)c1ccc(NS(=O)(=O)c2cccs2)cc1)NCc1ccco1,15.8 µM (active),–
COc1cc2c(cc1OC)CN(C(=O)c1cc(=O)c3ccccc3o1)CC2,15.8 µM (active),–
Cc1[nH]c2ccccc2c1/C=C/c1cc[n+](C)cc1,0.994 µM (active),–
CC(=O)c1cc(NC(=O)c2ccc(C)cc2)c(=O)oc1/C=C/N(C)C,14.6 µM (active),–
S=C(Nc1ccccc1)N1CCn2c1nc1ccccc12,–,-19.9
Cc1cccc(CN2C(=O)N/C(=C/c3ccc(C)s3)C2=O)c1,6.27 µM (active),–
Cn1c(=O)[nH]c(=O)c2c1nc(Br)n2Cc1cccc(Br)c1,7.04 µM (active),–
COc1cc2c(cc1OC)C(C)N(C(=O)c1cc(Cl)nc(Cl)c1)CC2 (stereo unspecified),12.5 µM (active),–
O=C1Nc2ccc(Br)cc2C12NNc1ccccc1O2 (stereo unspecified),15.8 µM (active),–
CCN1CCN(c2c(/C=C3\SC(=S)N(Cc4ccco4)C3=O)c(C)c(C#N)c(=O)n2C)CC1,20.6 µM (active),–
Nc1c(C(=O)c2ccccc2)sc2snc(SCC(=O)c3ccccc3)c12,14 µM (active),–
O=c1oc2c3c4c(cc2c(C(F)(F)F)c1CCN1CCOCC1)CCCN4CCC3,2.31 µM (active),–
NC(=O)c1ccc(Cn2c(C(=O)c3cc(Cl)c(N)c(Cl)c3)c3ccccc3[n+]2[O-])cc1,11.2 µM (active),–
Fc1cccc(Cc2c(-c3ccco3)nc3ccc(Br)cn23)c1,14 µM (active),–
COc1cc(OC)c(/C=C/c2ccc3ccccc3[n+]2C)c(OC)c1,20.6 µM (active),–
CC1(C(=O)NCc2ccccc2)Cc2c(-c3ccc(C(N)=O)cc3)ccnc2O1 (stereo unspecified),6.27 µM (active),–
Nc1c(C(=O)N/N=C/c2cccnc2)oc2nc(-c3ccccc3)cc(-c3ccco3)c12,8.2 µM (active),–
COc1ccc(OC)c(NC(=O)c2sc3nc(Cc4ccccc4)cc(C(F)(F)F)c3c2N)c1,3.66 µM (active),–
Cc1cc(C)c[n+](-c2nc3ccccc3nc2[N-]S(=O)(=O)c2ccc(Br)s2)c1,23.1 µM (active),–
COc1cc(C(=O)c2ccc3c(c2)OCO3)cc(OC)c1OC,5.59 µM (active),–

Structure (SMILES),Potency,max response [%]
CCOc1ccccc1C(=O)Nc1ccsc1C(=O)OC,2.5 µM (active),–
CN(C)c1ccc(/C=C2\NC(=S)N(Cc3ccccc3)C2=O)cc1,2.5 µM (active),–
COc1ccc(C(=O)c2sc3nc(-c4ccc(C)cc4)cc(C(F)(F)F)c3c2N)cc1,0.731 µM (active),–
N#C/C(=C/c1ccc(N2CCCCCC2)o1)c1cccc(F)c1,4.61 µM (active),–
O=C(Nc1nnc(-c2ccc3c(c2)CCCC3)o1)c1c(F)cccc1F,–,11.9
CC(=O)/C(=C\N(C)C)Sc1ccc(Cl)cc1,–,12
Nc1c(C(=O)c2ccccc2)sc2nsc(SCCN3CCOCC3)c12,4.61 µM (active),–
CCN(CC)c1ccc(/C=C(/C#N)c2nc3ccccc3[nH]2)c(OC(C)C)c1,–,42
COc1ccc(-c2c(C#N)c(N)nc(Sc3ccc(Cl)cc3)c2C#N)cc1,–,-11.5
CCn1c2ccccc2c2cc(NC(=O)CNCc3ccccc3OC)ccc21,6.27 µM (active),–
CCCN1C(=O)C(Cc2nc3ccccc3c(=O)n2CC)c2cc(Br)ccc21 (stereo unspecified),–,11.6
Cn1c(=O)c2c(nc(NC3CCCC3)n2C)n(C)c1=O,–,-1.35
O=C1c2cccc3c([N+](=O)[O-])ccc(c23)C(=O)N1c1ccccn1,–,54.4
Cc1ccc(C2=NN(C(=O)c3cccs3)C(c3ccccc3O)C2)cc1 (stereo unspecified),–,20.9
CCN(CC)c1ccc(/C=C/c2cccc[n+]2C)c(OC)c1,7.04 µM (active),–
CCOc1ccc(S(=O)(=O)NCc2ccccn2)cc1NC(=O)c1ccccc1,3.96 µM (active),–
COC(=O)c1c(-c2ccccc2Cl)noc1/C=C/N(C)C,–,16.3
CC(=O)Nc1ccc(NC(=O)C/C(C)=N/NC(N)=S)cc1,–,2.45
Nc1c(C(=O)Nc2nc3ccccc3s2)sc2nc(-c3cccs3)ccc12,6.51 µM (active),–
O=C(N/N=C/c1ccc(Cl)cc1)c1cc(-c2cccnc2)nc2ccccc12,2.5 µM (active),–
CN(C)c1ccc(C=C2SC(=S)NC2=O)cc1,9.94 µM (active),–
Brc1ccc2c(c1)C(c1cccnc1)=NNC(c1cccs1)=N2,8.86 µM (active),–

Structure (SMILES),Potency,max response [%]
Nc1cccc(CCc2nc3cc4ccccc4cc3[nH]2)c1,4.98 µM (active),–
C(=Cc1c[nH]c2ccccc12)c1ccc2ccccc2n1,20.6 µM (active),–
Cc1ccc(N2C(=O)[C@@H]3[C@H](C2=O)[C@H]2C=C(C(=O)c4ccccc4)C=CN2[C@@H]3C(=O)c2ccc(Cl)cc2)cc1,–,-6.73
COc1ccc(NC(=S)NN(C)C(=S)Nc2ccc(OC)cc2)cc1,6.27 µM (active),–
CCc1ccc2nc(SCC(=O)Nc3ccccc3N3CCOCC3)c(C#N)cc2c1,1.64 µM (active),–
CC1CCCCC1NC(=O)/C(C#N)=C/C=C/c1ccccc1[N+](=O)[O-] (stereo unspecified),14 µM (active),–
CCC1=Nc2cc(C(=O)NCc3cccnc3)ccc2Sc2ccc(C)cc21,12.5 µM (active),–
COCCCNC(=S)N/N=C/c1cccc(OC)c1O,–,7.9
FC(F)(F)c1ccccc1NC(=S)NN=C1CCCCCC1,–,19.2
CCOC(=O)c1c(-c2ccc(C)cc2)csc1NC(=O)/C(C#N)=C/c1ccc(O)c(OC)c1,–,57.5
Cc1cc(C)cc(NC2=NC3(CCCCC3)N=C(N)N2)c1,19.8 µM (active),–
Nc1c(C(=O)Nc2ccc(F)cc2)sc2nc(-c3cccs3)cc(C(F)(F)F)c12,0.82 µM (active),–
COc1cc(/C=N/Nc2cc(C)nc(NS(=O)(=O)c3ccccc3)n2)ccc1O,–,-5.07
CCN1CCc2nc3sc(C(=O)c4ccccc4)c(N)c3cc2C1,18.4 µM (active),–
CCOC(=O)N1CCc2c(sc3c2C(=O)NC(c2ccc(N(C)C)cc2)N3)C1 (stereo unspecified),4.11 µM (active),–
C(=C\c1c[nH]c2ccccc12)/c1ccc2ccccc2n1,16.4 µM (active),–
O=C(CN1c2ccccc2Sc2ccccc21)NNC(=O)Nc1cccc(Cl)c1,–,-25.9
COc1ccccc1-c1cc(-c2ccccc2)nc(SC(C(N)=O)c2ccccc2)c1C#N (stereo unspecified),–,-23.2
CC(C)NC(=S)N/N=C1\CCCCc2ccccc21,–,-0.219
O=[N+]([O-])c1ccc(Oc2cccc3cccnc23)c([N+](=O)[O-])c1,12.5 µM (active),–
